The source of these data is PubChem BioAssay AID585 (National Center for Advancing Translational Sciences (NCATS), 2007).

Out of some 71,000 compounds screened, about 1,300 (1.8%) were called active. Calls follow the shape of the full dose curve. What follows is part of a selection rich in actives, with near analogues and random picks from the rest. Where a call stands in place of a potency, no number is given.
Potency is read from the fitted curve at half-maximal effect.

The target of the assay is Beta-lactamase (Escherichia coli (strain K12)) (UniProt P00811). Kind of assay: Promiscuous and Specific Inhibitors of AmpC Beta-Lactamase (assay without detergent). The following applies: AmpC nitrocefin hydrolysis, absorbance 480 nm, no detergent; series mostly up to 28.7 µM. On the procedure: NIH Molecular Libraries Screening Centers Network [MLSCN]
Sequence of Beta-lactamase (Escherichia coli (strain K12)) (P00811 whole entry, looked up): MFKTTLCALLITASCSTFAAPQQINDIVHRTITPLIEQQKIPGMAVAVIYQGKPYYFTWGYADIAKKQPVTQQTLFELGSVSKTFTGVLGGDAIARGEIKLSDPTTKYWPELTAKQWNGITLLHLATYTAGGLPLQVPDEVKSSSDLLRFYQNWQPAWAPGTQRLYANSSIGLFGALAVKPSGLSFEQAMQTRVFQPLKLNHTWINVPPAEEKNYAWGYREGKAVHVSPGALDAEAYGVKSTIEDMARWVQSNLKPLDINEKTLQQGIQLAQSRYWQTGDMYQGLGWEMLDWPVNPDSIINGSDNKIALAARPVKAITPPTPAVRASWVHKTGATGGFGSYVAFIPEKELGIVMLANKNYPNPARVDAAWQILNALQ
NIH Chemical Genomics Center [NCGC]
PI Name: Shoichet, Brian K.
This aggregation profiling approach exploits the sensitivity of aggregate formation to detergent. Inhibition of b-lactamase is measured in the presence and absence of 0.01% Triton X-100. See Pubchem assay "Promiscuous and Specific Inhibitors of AmpC Beta-Lactamase (assay with detergent)" for related screen. Compounds that inhibit only in the absence of detergent are considered likely promiscuous aggregators.
A screen of 1,030 compounds was performed in Brian Shoichet's lab in 96-well format. AmpC activity was measured by following the absorbance at 480 nm. Nitrocefin is a chromogenic substrate: while nitrocefin is yellow (lmax 390 nm), the product of its hydrolysis is red (lmax 486 nm, 17,000 M-1). AmpC beta lactamase was provided by Brian Shoichet and Brian Feng, UCSF.
NCGC Assay Protocol Summary:
20 mM phosphate buffer, pH 7.0
Triton X-100: No Detergent screen: 0.0001%, Detergent screen: 0.01%.
Buffer in columns 3 and 4 as negative control (no enzyme).
5.3 nM AmpC in columns 1, 2, 5-48. Titration of UCSF compound 9 control (from 10 mM, then 1:2) pin-transferred to column 2. Column 1 is neutral (100% activity).
Six uL of reagents were dispensed to 1536-well Greiner black clear bottom plates. Compounds and controls (23 nL) were transferred via Kalypsys PinTool. The plates were incubated for 15 min at room temperature, and then 2 uL of 800 uM solution of nitrocefin was added to start the reaction. The plates were immediately transferred to and read every 20 seconds for 4 min on ViewLux (Perkin-Elmer) High-throughput CCD imager using 480 nm absorbance protocol. During dispense, reagent bottles were kept submerged into 4 deg C water bath.
Keywords: NIH Roadmap, MLSCN, MLI, MLSMR, qHTS, NCGC, AmpC Beta-Lactamase, Aggregation.
On to `Cn1c(C(=O)NCCCN2CCN(c3cccc(Cl)c3)CC2)cc2c(=O)n(C)c3ccccc3c21`, for which the Potency is 3.98 µM [single pt active] (active).
As for `CC(C)c1nnc(NC(=O)C2CCCN2S(=O)(=O)c2ccc(Cl)cc2)s1` (centres undefined), the Potency result is “inactive”.
Turning to `COc1ccc(C2CC(c3ccc(Cl)cc3Cl)Nc3nc(N)nn32)cc1OC` (centres undefined), the Potency entry was “inactive”.
On to `Cc1ccc(SCc2cc(=O)[nH]c(N3CCCCC3)n2)cc1`, for which the Potency result is “inactive”.
Turning to `Cn1c(C(=O)NCCN2CCc3ccccc3C2)cc2c(=O)[nH]c3ccccc3c21`, the Potency result is “inactive”.
`COc1cc(C[C@H](C)N)c(OC)cc1I`: the Potency result was “inactive”.
On to `O=C(Nc1nc2ccc(S(=O)(=O)N3CCCC3)cc2s1)C1CCCO1` (centres undefined), for which the Potency result is “inactive”.
With `CCCNS(=O)(=O)c1ccc(CCC(=O)NCc2cccnc2)cc1` the entry was “inactive”.
For the compound `CCOc1ccccc1N=C1NC(=O)CS1`, the Potency result is “inactive”.
Consider `C=CCNc1nnc(SCC(=O)N2CCCCC2)c2ccccc12`, for which the Potency entry was “inactive”.
With `O=C(Oc1ccc(-c2nc(-c3ccccn3)no2)cc1)c1ccccc1` the entry was “inactive”; with `Nc1nc2n(n1)C(c1ccco1)CC(c1ccc(Cl)c(Cl)c1)N2` (centres undefined), “inactive”; with `O=C(NCc1ccco1)c1cc(-c2cccnc2)nc2ccc(Cl)cc12`, “inactive”.
On to `COc1ncnc2c1N=C1CC(C)(C)CC(N)=C1S2`, for which the Potency entry is “inactive”.
Regarding `CC[N+](C)(CC)CCC[n+]1c(-c2ccccc2)c2cc(N)ccc2c2ccc(N)cc21`, the Potency entry is “inactive”.
As for `COc1ccc(-c2nc(CS(=O)CC(=O)NCc3cccnc3)c(C)o2)cc1OC` (centres undefined), the Potency was 3.98 µM [single pt active] (active).
Turning to `CCOC(=O)N1CCC(NC(=O)Cc2cn(C)c3ccccc23)CC1`, the Potency entry was “inactive”.
On to `COc1ccc(Cc2nnc(NC(=O)Cc3cccs3)s2)cc1`, for which the Potency is 12.6 µM (active).
As for `N#CC1=C(N)Oc2n[nH]c(CSc3ccccc3)c2C12C(=O)Nc1ccccc12` (centres undefined), the Potency result is “inactive”.
On to `CC(=O)c1c(O)c(C)c(O)c(Cc2c(O)c3c(c(C(=O)/C=C\c4ccccc4)c2O)OC(C)(C)C=C3)c1O`, for which the Potency is 12.6 µM (active).
On to `CCN1CCCC1CNC(=O)Cn1cnc2ccc(S(=O)(=O)N3CCC(C)CC3)cc2c1=O` (centres undefined), for which the Potency entry is “inactive”.
In the case of `CC(Sc1sc(=S)sc1SC(C)C(=O)O)C(=O)O` (centres undefined), the Potency result is “inactive”.
In the case of `CC(C)(C)c1cc(C(=O)NCc2cccnc2)ccn1`, the Potency entry is “inactive”.
As to `COc1ccccc1N1CCN(C(=O)c2cc3c(-c4ccc(Cl)cc4)nn(C)c3s2)CC1`, the Potency entry is “inactive”.
Consider `CC(C)NC(=O)N1CC[C@@]2(CCCN(C(=O)c3cccn3C)C2)C1`, for which the Potency entry was “inactive”.
Turning to `CCOc1ccc(CCNC(=O)C2CCN(c3ccc(N4CCOCC4)nn3)CC2)cc1OCC`, the Potency entry was “inactive”.
With `CCOC(=O)N1CCN(C(=O)C2CC(c3ccc(F)cc3)=NO2)CC1` (centres undefined) the figure was 3.98 µM [single pt active] (active).
Consider `Cc1cc2cc(CN(Cc3cccs3)Cc3nnnn3CC3CCCO3)c(=O)[nH]c2cc1C` (centres undefined), for which the Potency result is “inactive”.
Turning to `CCCc1cc(=O)[nH]c(SCc2ccc(C#N)cc2)n1`, the Potency entry is “inactive”.
